{"source": "the OligoGym collection"}
{"target": "UST", "experiment": "pooled miR-30 sensor sort-seq; sequence = guide strand", "conditions": "shRNA"}
{"sequence": "TATATTTTTAATCAGTTCCATT", "sensor-assay potency score (higher = more potent)": -1.14}
{"sequence": "TTGAGGAAATGAACATGTCGAG", "sensor-assay potency score (higher = more potent)": -0.72}
{"sequence": "TACCCTGTTGTACACCACCTGG", "sensor-assay potency score (higher = more potent)": -1.05}
{"sequence": "TTGTTGTGAATGTCTGATGTGA", "sensor-assay potency score (higher = more potent)": -0.387}
{"sequence": "TTCAAGAATACACTCATTGATA", "sensor-assay potency score (higher = more potent)": -0.731}
{"sequence": "TAACAGCAGCACATCTTCCAAC", "sensor-assay potency score (higher = more potent)": -0.452}
{"sequence": "TAAAACTCGTACTCGTATCTCA", "sensor-assay potency score (higher = more potent)": 0.226}
{"sequence": "TACTCGTATCTCATCCGCTGGT", "sensor-assay potency score (higher = more potent)": -0.000159}
{"sequence": "AAATAGTTGGATAAGAACCGGT", "sensor-assay potency score (higher = more potent)": -0.125}
{"sequence": "ATCCTGTTCTTCATCGTCGATT", "sensor-assay potency score (higher = more potent)": -1.53}
{"target": "UTP18", "experiment": "pooled miR-30 sensor sort-seq; sequence = guide strand", "conditions": "shRNA"}
{"sequence": "TAGTGATACAGCATTATCTAAT", "sensor-assay potency score (higher = more potent)": -1.01}
{"sequence": "TTCATCTTCTTCATCCACCCAA", "sensor-assay potency score (higher = more potent)": 0.245}
{"sequence": "TTTATGAGCAAGAAGGACCCAT", "sensor-assay potency score (higher = more potent)": 0.234}
{"sequence": "TTTGCAACAAATCATCTTCATC", "sensor-assay potency score (higher = more potent)": -0.536}
{"sequence": "TTTCTTGGAGACAAGAATCTTG", "sensor-assay potency score (higher = more potent)": -0.491}
{"sequence": "TAGACATAAAGAACCTTGCTGT", "sensor-assay potency score (higher = more potent)": 0.607}
{"sequence": "TTAATCCATATAAACTGCCTTC", "sensor-assay potency score (higher = more potent)": -0.603}
{"sequence": "TTTTTCATCATATCCTTCCGAA", "sensor-assay potency score (higher = more potent)": 0.00107}
{"sequence": "TTCACTAGCATTTTTCATCATA", "sensor-assay potency score (higher = more potent)": -0.646}
{"sequence": "ATTAGCACTAAAACAAGCCTTA", "sensor-assay potency score (higher = more potent)": 0.102}
{"sequence": "TTCATCTTCAAGATTCCTCTTG", "sensor-assay potency score (higher = more potent)": 0.439}
{"sequence": "TTTTCCGCTTAGTAGTCTCTGC", "sensor-assay potency score (higher = more potent)": -0.432}
{"target": "UTP3", "experiment": "pooled miR-30 sensor sort-seq; sequence = guide strand", "conditions": "shRNA"}
{"sequence": "TATTTCTTTATAGTACTTCAGT", "sensor-assay potency score (higher = more potent)": -0.591}
{"sequence": "TTTACGAACTTCACGAACCTGG", "sensor-assay potency score (higher = more potent)": -0.0211}
{"sequence": "TAAGTGTCAACAGATGACGAAT", "sensor-assay potency score (higher = more potent)": -1.16}
{"sequence": "TTCGTCGTCCTCATCGTCCATA", "sensor-assay potency score (higher = more potent)": -0.923}
{"sequence": "TTTCTCTTTAGCTTTTGCCTGT", "sensor-assay potency score (higher = more potent)": 0.173}
{"sequence": "TGAAACTTTAGCCAAATCCTTC", "sensor-assay potency score (higher = more potent)": -1.04}
{"sequence": "ATCATCTCCATTTTCGTCGGTG", "sensor-assay potency score (higher = more potent)": -0.329}
{"sequence": "TTGATAGGTAATAGCTCTCTTT", "sensor-assay potency score (higher = more potent)": -1.33}
{"sequence": "TTTCTTTACAGCATCATCCTTA", "sensor-assay potency score (higher = more potent)": 0.221}
{"sequence": "TTTCGGTAGGTAACAAGCCTTT", "sensor-assay potency score (higher = more potent)": -1.19}
{"sequence": "TTTCACTGAAACTTTAGCCAAA", "sensor-assay potency score (higher = more potent)": -0.944}
{"sequence": "TATAGTACTTCAGTTTTGCTTT", "sensor-assay potency score (higher = more potent)": -0.531}
{"target": "UTS2D", "experiment": "pooled miR-30 sensor sort-seq; sequence = guide strand", "conditions": "shRNA"}
{"sequence": "TTATTCAGTAGAGCCAGCAATA", "sensor-assay potency score (higher = more potent)": -1.61}
{"sequence": "TTTTAGCTTTTCCAGCTGGTTA", "sensor-assay potency score (higher = more potent)": -0.983}
{"sequence": "TCTTTTAGCTTTTCCAGCTGGT", "sensor-assay potency score (higher = more potent)": 0.0536}
{"sequence": "TTGTAAAAAAATCAACACGGAT", "sensor-assay potency score (higher = more potent)": -1.39}
{"sequence": "TTGTATATTTTTTATCTGGAAA", "sensor-assay potency score (higher = more potent)": -1.16}
{"sequence": "AAAGTTAGGAGTCCAAAGCAAA", "sensor-assay potency score (higher = more potent)": -1.56}
